Compounds with a hit are over-represented: about 2% of the library has one in this group of screens.
Neddyl block: cullin neddylation inhibition. P61081+Q13564. TR-FRET cullin neddylation, biochemical. inhibition, % at 25 µM. 0.58% of 360,000 active. AID 651699; in the data active means inhibition above about 36%
APOBEC3G inh: inhibitors of human APOBEC3G DNA deaminase; AID 493012; inhibition, % at 20 µM; Q9HC16; recombinant A3G, ssDNA deamination FAM/TAMRA fluorescence; 0.28% of 330,000 active;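 active means inhibition of at least 40% at 20 µM, with no more than 30% in the related APOBEC3A deaminase screen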;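 further: plate controls were DMSO wells with A3G for no effect and wells lacking A3G enzyme for full effect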
Target sequence (Q9HC16 whole entry, looked up): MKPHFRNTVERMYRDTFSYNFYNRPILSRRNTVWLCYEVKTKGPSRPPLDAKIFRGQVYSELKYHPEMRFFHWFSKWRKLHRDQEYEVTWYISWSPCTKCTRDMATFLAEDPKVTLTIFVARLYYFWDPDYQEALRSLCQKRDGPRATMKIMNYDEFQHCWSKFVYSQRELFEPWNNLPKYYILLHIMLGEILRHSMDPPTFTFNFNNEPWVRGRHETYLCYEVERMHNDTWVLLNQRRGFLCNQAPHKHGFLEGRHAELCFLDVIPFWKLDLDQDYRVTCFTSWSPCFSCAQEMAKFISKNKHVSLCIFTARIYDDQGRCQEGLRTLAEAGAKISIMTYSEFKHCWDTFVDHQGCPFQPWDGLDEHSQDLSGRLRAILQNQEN
APOBEC3A inh: inhibitors of human APOBEC3A DNA deaminase. recombinant A3A, FAM/TAMRA ssDNA deamination fluorescence. inhibition, % at 20 µM. P31941. AID 493011. 0.41% of 330,000 active;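 active means at least 40% inhibition at 20 µM here, with at most 30% in a related deaminase screen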;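 further: plate controls were A3A with DMSO for no effect and wells lacking A3A enzyme for full effect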
Target sequence (P31941 whole entry, looked up): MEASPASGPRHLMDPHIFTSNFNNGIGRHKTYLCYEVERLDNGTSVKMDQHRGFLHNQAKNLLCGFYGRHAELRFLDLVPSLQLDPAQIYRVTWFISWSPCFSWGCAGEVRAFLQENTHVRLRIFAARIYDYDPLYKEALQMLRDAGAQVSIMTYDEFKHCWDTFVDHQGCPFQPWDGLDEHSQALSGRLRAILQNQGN
PfG6PD inh: PfG6PD (Plasmodium falciparum) enzyme inhibition | PfGluPho enzyme, NADPH resazurin-diaphorase fluorescence | inhibition, % at 20 µM | 0.78% of 350,000 active | AID 504690;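 active means inhibition reaching at least a set limit at 20 µM in the primary screen, cut at about 59% in these data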;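 further: 0% = DMSO wells with substrate and 100% = DMSO wells lacking glucose-6-phosphate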
NPR1 activator: GC-A (human) enzyme activation; P16066; activation, % at 10 µM; AID 1671463; 0.14% of 370,000 active; HEK293 GC-A cells, cGMP TR-FRET, EC30 ANP; 0% at EC30 ANP, 100% saturating ANP; in the data active means activation above about 40%
NPR2 activator: GC-B (human) receptor activation; P20594; HEK293-GC-B cells, CNP EC30, cGMP TR-FRET; 0% at EC30 CNP, 100% saturating CNP; activation, % at 10 µM; 0.11% of 370,000 active; AID 1920062;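 active means activation at 10 µM reaching about 35% in either raw or pattern-adjusted values, limit read from the data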
Neddyl conf: cullin neddylation inhibition, confirmation | AID 652217 | calls only at 25 µM | TR-FRET cullin neddylation biochemical assay | shares compounds with Neddyl block | 13% of 1,800 active; in the data active means inhibition above about 40%;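 further: neddylation substrate is the cullin 1 ring ligase complex with SKP2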
Numbers without * were called inactive; i = inactive; · = no result shown; + = active, no number.

SMILES	Neddyl block	APOBEC3G inh	APOBEC3A inh	PfG6PD inh	NPR1 activator	NPR2 activator	Neddyl conf
Cc1ccc(NC(=S)Nc2cccc3cnccc23)cc1	-30.3	-4.7	-3.4	56.8	1.2	-4.8	·
CC(C)C[C@@H](CSc1ccccc1)N1CCN(CCc2ccccc2)CCC1=O	28.8*	-4.8	-2.5	13.2	1.1	0.2	i
Cc1ccc(S(=O)(=O)N2CCN(C(=O)c3cccn3C)CC2)cc1	·	·	·	·	-1.8	0.9	·
CCCCNC[C@@]12CO[C@H](c3ccc(Cl)cc3)N1[C@@H](c1ccc(Cl)cc1)SC2	·	·	·	·	-30.8	-9.4	·
C/C(=N\NC(=O)c1c(Cl)cnn1C)c1ccc(NC(=O)c2ccc(Br)o2)cc1	40.9*	-4.3	-2.8	-4.0	2.8	-6.0	i
Cc1ccc(-c2cc(-c3ccccc3Cl)c(C#N)c(N)n2)o1	39.0	1.6	7.0	56.0	18.1	5.4	·
Cc1ccc2nc3c(nc2c1C)CCCC3	15.4	-7.3	-2.8	8.5	2.6	-2.1	·
COc1ccccc1CCn1cnc(-c2ccccc2F)c1CC(C)C	·	·	·	·	-9.0	-13.6	·
O=C(Cc1ccc(Cl)cc1)Nc1ccc(N2CCCC2)cc1	-1.2	-4.6	-3.1	3.1	1.0	-1.1	·
COc1ncccc1-c1nnn(-c2ccc(Cl)nc2)n1	31.0*	2.5	4.9	-12.2	-5.5	-7.5	i
Cc1cccc(C(=O)Oc2ccc(/C=N/NC(=O)c3ccncc3)cc2)c1	40.1*	-2.8	-6.4	6.0	3.4	7.2	i
Cc1ccccc1Cn1nc(C)c(NC(=O)c2cc3nc(-c4ccco4)cc(C(F)(F)F)n3n2)c1C	41.6*	·	·	6.0	8.8	16.6	i
N#Cc1cccc(OC[C@@H](O)CN2CCC(C(O)(c3ccccc3)c3ccccc3)CC2)c1	·	·	·	·	-17.6	-14.8	·
COc1ccccc1NC(=S)N/N=C1\CC(C)(C)Oc2ccc(O)cc21	39.6*	-8.4	-3.6	7.9	42.1*	1.3	i
CCN(CC)C(=O)Oc1ccc2oc(=O)cc(-c3cc4cccc(OC)c4o3)c2c1	47.5*	-6.1	-3.6	13.3	6.2	8.6	·
Cc1nn(C)cc1CN(C)C(=O)c1cc2nc(-c3ccco3)cc(C(F)(F)F)n2n1	42.7*	-1.2	-11.9	11.1	6.5	2.2	+
CC(C)c1nc2oc3c(=O)[nH]cnc3c2c2c1CCC2	41.1*	2.0	2.4	8.9	8.6	-1.1	i
CN=C1c2cc3cc(OC)ccc3n2CCN1Cc1ccccc1	41.0*	·	·	-1.8	0.0	-4.5	i
Cc1ccc(S(=O)(=O)Nc2nc3ccccc3nc2NCC2CCCO2)cc1C (stereo unspecified)	38.8*	-0.7	4.2	-33.3	2.1	4.1	i
CCOC(=O)c1c(C)n(C)c2cc([N+](=O)[O-])c(O)c([N+](=O)[O-])c12	-50.2	0.7	4.8	1.7	-8.4	-8.4	·
CCOC(=O)N1CCN(C(=O)C[C@H]2C[C@@]3(C(=O)OC)C(=C[C@H](C(C)C)O[C@@H]3C3CC3)N(Cc3ccc(Cl)cc3Cl)C2=O)CC1	·	·	·	·	-8.4	-9.2	·
COc1cc2ccccc2cc1C(=O)OCC(=O)N(CC(C)C)c1c(N)n(Cc2ccccc2)c(=O)[nH]c1=O	47.3*	-12.3	-1.8	-4.8	-7.5	-6.8	i
CCOC(=O)CN1CCC(c2cc(-c3ccc(Cl)cc3)n[nH]2)CC1	-6.1	-8.8	-3.8	-8.0	62.0*	-5.0	·
COC(=O)CSc1nnc(-c2ccc(NS(=O)(=O)c3c(C(C)C)cc(C(C)C)cc3C(C)C)cc2)o1	·	·	·	·	-1.3	6.1	·
CCOC(=O)Cc1nc(N2CCN(C(=O)C3CCCO3)CC2)c2c(C)c(C(=O)OCC)sc2n1 (stereo unspecified)	·	·	·	·	2.4	-0.4	·
SMILES	Neddyl block	APOBEC3G inh	APOBEC3A inh	PfG6PD inh	NPR1 activator	NPR2 activator	Neddyl conf
COCC(C)NC(=O)c1ccc2nc(-c3ccccc3)c(-c3ccccc3)nc2c1 (stereo unspecified)	40.6*	1.1	-4.6	-4.2	-10.1	-6.6	+
COC(=O)C1=C(C)NC2=C(C(=O)CCC2)C1c1ccc(-c2ccsc2C(=O)OC)o1 (stereo unspecified)	38.4*	-0.3	10.0	15.4	-8.0	-7.7	·
COC(=O)[C@@H](Cc1ccccc1)N[C@H](/C=C/c1ccccc1)[C@@H](O)Cc1ccccc1	·	·	·	·	-10.8	-13.0	·
CCC(=O)NC1=C(NC(C)c2ccccc2)C(=O)c2ccccc2C1=O (stereo unspecified)	-43.4	0.5	-1.4	5.1	-7.3	-9.5	·
COc1ccc(-c2csc(N3CCN(c4cc5c(cc4Cl)nc(-c4ccncc4)n5CCOCCO)CC3)n2)cc1	41.5*	-5.6	-0.9	36.1	0.0	6.9	i
O=S(=O)(CC1NCc2ccccc21)NCCc1ccccc1 (stereo unspecified)	·	·	·	·	-3.2	-0.1	·
Oc1cc(O)cc(/C=C/c2ccc(O)c(O)c2)c1	59.5*	-0.1	1.6	48.8	-4.6	-4.0	·
Cc1cc2nc(C)c(=O)n(C)c2cc1C	47.0*	-2.6	-2.5	0.2	1.3	-1.5	i
Cc1cc(NS(=O)(=O)c2ccc(NS(=O)(=O)c3ccc(Br)cc3)cc2)no1	57.1*	-10.1	28.1	-8.7	-4.2	2.0	+
S=c1nc(-c2cccc(Cl)c2)[nH][nH]1	-5.5	·	·	16.9	-0.7	-12.1	·
OCCN1CCN(c2nc3ccccc3nc2-c2ccccc2)CC1	38.5*	2.0	4.6	-13.6	4.6	2.5	i
Cc1ccc2[nH]c(=O)c(CN(Cc3cccnc3)Cc3nnnn3CC3CCCO3)cc2c1 (stereo unspecified)	0.9	-6.7	-1.2	-3.5	1.7	1.8	·
CC(=O)Nc1cccc(Oc2ncnc3scc(-c4ccccc4)c23)c1	-21.3	-2.5	-0.5	-3.0	38.6	46.2*	·
COCCn1nnnc1CN(Cc1cccnc1)Cc1cc2cc(OC)ccc2[nH]c1=O	43.0*	·	·	-6.3	2.9	5.4	i
COc1cc(/C=C/C(=O)OCC(=O)Nc2cc(S(=O)(=O)N3CCCCC3)ccc2C)ccc1O	41.0*	1.7	0.6	4.4	-6.7	-3.3	i
COc1ccc(S(=O)(=O)Nc2cccc(N(C)S(C)(=O)=O)c2)cc1Br	-0.9	-6.5	-2.1	-21.8	33.6	37.4*	·
Cc1ccc(-n2c(C)cc(/C=N/NC(=O)CC3(C)OCCO3)c2C)c(C)c1	16.4	3.8	2.5	8.3	-1.1	-8.1	·
O=C(OCc1cn(Cc2ccc(F)cc2)nn1)N1CCOCC1	·	·	·	·	2.7	4.9	·
COc1cccc(OC)c1-c1nnc(-c2cn(C)c3ccccc23)o1	44.8*	-2.6	-3.1	0.1	-2.9	3.4	i
